Experimental data reported in PubChem BioAssay (NCI).
Compounds without any hit were thinned out: in the full panel of roughly 79,000, 15% have a hit. Values without a mark were called inactive. Cut-off read from the data, not from the text of the source: active = growth inhibition above about 70%; inactive = the rest.

Assay: NCI Yeast Anticancer Drug Screen. Data for the rad50 strain (AID 155);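 note: 0% = growth of vehicle-only cultures of the same strain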
Conditions: S. cerevisiae rad50 strain growth inhibition; at 50.0 µM; stronger effect = higher value
Procedure: Growth inhibition of yeast strains with defined genetic alterations is measured as a screen for potential anti-cancer activity. Selected strains with alterations in DNA damage repair or cell cycle control were exposed to compounds and growth inhibition was measured relative to vehicle treated controls. The strain used in this assay is rad50

Structure (SMILES) | growth inhibition
CN(C)C(=O)C1C2CCC(C3CC32)C1C(=O)N(C)C (stereo not given) | 22.9%
CCCOC1CC(C)C(O)C(C)C1 (stereo not given) | 24.6%
COc1ccc2c(c1)C(C)(C(N)=O)CCC2 (stereo not given) | 3.25%
O.O.O=c1[nH]cc(CO)c(=O)[nH]1.[NH2-].[NH2-].[Pt+2] | 14.1%
COc1ccc(CCNC(=O)c2cccc(Cl)c2)cc1OC | -7.05%
C=CSC(=S)Sc1ccccc1 | 25.6%
Clc1cccc(CC(Br)Br)c1 | 14.8%
NCCCn1c2ccccc2c2cnccc21 | 7.2%
CCOC1(OCC)CS(=O)(=O)C1c1ccccc1 (stereo not given) | -1.2%
CCCCCCCOC(C)=O | 14.8%
Oc1c(N=Nc2ccccc2)c2ccccc2c2ccc3ccccc3c12 | -23.3%
COc1cccc(CC(=O)O)c1OC | 22.9%
CCN(CC)CC1CCCCN1CC(=O)N1c2ccccc2NC(=O)c2ccccc21 (stereo not given) | -6.85%
COc1ccc(C2C3=CONC3CC3CCCCC32)cc1 (stereo not given) | 4.5%
COC(=O)C(CC(=O)[C@H]1CC[C@H]2[C@@H]3CC=C4C[C@@H](OC(C)=O)CC[C@]4(C)[C@H]3CC[C@]12C)OC(C)=O (stereo not given in full) | 18.7%
N#CCCn1ncc(C#N)c1N | 3.4%
O=C(O)c1cc(=O)c2[nH]c3ccccc3c2s1 | -5.2%
CN(CCCN)CCCN | -41.4%
FC(F)(F)c1ccc(C2SCc3nc4ccccc4n32)cc1 (stereo not given) | -43%
NC1=NN(c2ccccc2)C(=O)C1/C(=N\NC(=O)c1cc2ccccc2cc1O)C(=O)Nc1ccc(Cl)cc1 (stereo not given) | 40.5%

Structure (SMILES) | growth inhibition
COc1cc(OC)c(N=Nc2c(N)nc(N)[nH]c2=O)cc1Cl | 4.95%
CCOC(=S)Sc1ccc2c(c1)-c1ccc(F)cc1C2=O | 7%
O=[N+]([O-])c1ccc2c(c1)C(=Nc1ccccc1)c1cc([N+](=O)[O-])cc([N+](=O)[O-])c1-2 | 8.3%
O=C1OC(=O)C2(Cl)C3C=CC(C3)C12 (stereo not given) | 9.3%
COc1ccc(C=Nc2ccc([N+](=O)[O-])cc2O)cc1 | 12.9%
O=C(NCc1ccco1)Nc1ccccc1Cl | -24.9%
CC1=NN(C(=O)c2cccnc2)C(=O)C1N=Nc1ccc(S(=O)(=O)Nc2ccccn2)cc1 (stereo not given) | 25.6%
CCOC(=O)c1ccc(NCc2ccc3nc(OC)c(OC)nc3c2)cc1 | -5.7%
CC1(CCl)Nc2ccccc2C(=O)N1c1ccc(Cl)cc1 (stereo not given) | -2.45%
Cc1ccc(S(=O)(=O)Nc2nnc(CC(C)C)s2)cc1 | 36.2%
NC(=O)N/N=C(/c1nc2ccc([N+](=O)[O-])cc2[nH]c1=O)C(O)c1ccco1 (stereo not given) | 5.35%
O=C(Cc1nccc2c1[nH]c1ccccc12)OC1C#CCSCC#C/C=C\1 (stereo not given) | -0.55%
Nc1ncnc(N2CCOCC2)n1 | -28.8%
CCCCCCCCS(N)(=O)=O | 0.8%
CCOC(=O)c1cn(CC)c2c(ccc3cnccc32)c1=O | -3.55%
O=S(=O)([O-])[O-].O=c1[nH]cnc2nc[n-]c12.[OH3+].[OH3+].[Zn+2] | -26.8%
C/C(=C/c1ccccc1)C(F)F | 3.9%
c1ccc(CNn2nnc3ccccc32)cc1 | 16.6%
CCCN(N)CCC | -8.15%
CCOC(=O)C(SC(Cl)(S(=O)(=O)c1ccccc1)S(=O)(=O)c1ccccc1)C(=O)OCC | 2.1%
